# Assay results as given in ChEMBL document CHEMBL3433997, “St. Jude Leishmania screening dataset” (2016).
# Molecular target: Glucose transporter (Leishmania mexicana) (UniProt O61059)
# Experiment: ST_JUDE_LEISH: Cytotoxicity at 2uM final concentration against transgenic Leishmania Mexicana promastigotes LmGT2 that are glucose transport deficient and complemented with the L. Mexicana glucose transporter 2. Activity is measured by DNA content using SYBR green in vitro
# Type: functional
row,SMILES,inhibition [%]
1,CC1(C)N=C(N)N=C(N)N1c1cc(Cl)c(Cl)cc1Cl,-3.01
2,O=C(NCCSCc1c(F)cccc1Cl)c1cnc2c(c1)nc(-c1c[nH]c(-c3ccccc3)n1)n2CCc1c[nH]cn1,0.97
3,COc1cc2nc(C)nc(Nc3ccc4c(ccn4Cc4ccccc4)c3)c2cc1OC,5.53
4,Cc1cc(CNCCCCCCCNCc2ccc(Cl)cc2)ccc1O,0.81
5,O=C(NCC1CCN(C/C=C/c2ccccc2)CC1)Nc1ccc(Oc2ccccc2)cc1,2.71
6,CCCN/C=N/c1cc(-c2csc(NC(=N)N)n2)cc([N+](=O)[O-])c1,-2.26
7,c1cc(-c2ccc(CN3CCN(c4ccncc4)CC3)cc2)cc(-c2nc3ccccc3[nH]2)c1,2.1
8,CNc1c2c(nc3ccc(NC(=O)CCCCCCc4ccccc4)cc13)CCCC2,4.32
9,COc1ccc(F)cc1-c1ccc(C(=O)N2CCCN(c3ccc(C#N)cn3)CC2)cc1,-5.82
10,O=C(NCCCN1CCC(N2CCCCC2)CC1)c1ccc(N2CCOc3ccccc32)s1,3.19
11,NC(=O)c1cccc(Nc2nccc(Nc3ccc4[nH]c(-c5ccccc5)cc4c3)n2)c1,1.6
12,O=S(=O)(c1ccc(OCc2ccc(Cl)cc2)cc1)c1cc2c(c(-c3ccc(F)cc3)c1)CCN(CC1CC1)CC2,-0.48
13,C[C@H](Cc1ccc(OCCNC[C@H](O)c2cccc(Cl)c2)cc1)NC[C@H](O)c1ccc(Cl)c(Cl)c1,3.19
14,CCc1c(C(=O)NC2CCC(N3CCC(c4ccccc4OC)CC3)CC2)[nH]c2ccc(OC)cc12 (stereo not given),0.22
15,COc1ccc(C2C(C(=O)Nc3ccccc3)=C(C)Nc3c(C(=O)Nc4ccccc4)cnn32)cc1 (stereo not given),0.09
16,CC(C)(C)c1ccc(NC(=O)c2ccc(CN3CCCN(Cc4cccc(O)c4)CC3)cc2)cc1,2.02
17,N#Cc1ccc(N/C(=N\c2ccc(-c3ccccc3)cc2)NCCc2c[nH]c3ccccc23)c(O)c1,8.99
18,C[C@@H](N/C(=N\c1ccc(-c2ccccc2)cc1)Nc1ccc(C#N)cc1O)c1ccc(Br)cc1,2.66
19,CC(C)Oc1cc2c(cc1NS(=O)(=O)c1ccc(-c3ccc(Cl)s3)cc1F)CCN(C)CC2,1.77
20,COc1cc(NC(=O)Nc2ccnc3ccccc23)cc(OC)c1,1.16

row,SMILES,inhibition [%]
1,COc1cc(C(C)C)ccc1N1CCN(CCCCNC(=O)c2ccc(NC(=O)c3ccc(Cl)cc3)cc2)CC1,2.26
2,Cc1c(C(=O)N2CCCC(C(F)(F)F)C2)sc2cccc(F)c12 (stereo not given),5.83
3,O=C(NCCCCCN1CCC(c2c[nH]c3ccccc23)C1)Nc1ccc(Cl)c(Cl)c1 (stereo not given),2.22
4,c1ccc(Oc2ccc(Nc3ccnc4cc(-c5ccc(CN6CCOCC6)o5)ccc34)cc2)nc1,-0.13
5,COc1ccc2c(NN=Cc3ccccc3)ccnc2c1,-1.04
6,CN1CCCN(Cc2ccc(-c3ccc(NC(=O)c4ccc(C#N)cc4)cc3)cc2)CC1,-0.13
7,Cc1ccc2[nH]c(C)cc(=NN=Cc3ccccc3F)c2c1,8.78
8,COc1cc(Cc2cnc(N)nc2N)cc(OCCCS(=O)(=O)O)c1OC,3.36
9,COc1cc(-n2cnc3cc(-c4ccc([N+](=O)[O-])cc4)sc3c2=O)ccc1OCCN1CCCC1,16
10,COc1cccc2cc(C(=O)N[C@@H](CC(C)C)C(=O)N[C@H](/C=N/NC(=O)OC(C)(C)C)CC(=O)OC(C)(C)C)oc12,3.63
11,CC(C)NCc1ccc(-c2cccc(CN3CCC(c4ccccc4)CC3)c2)c(C(=O)NCC2CCCCC2)c1,8.2
12,Cc1ccc(F)c(OCC2CCCN(c3ccc(C(=O)NC4CC4)cn3)C2)c1 (stereo not given),2.18
13,Cn1c(=O)c(-c2c(Cl)cccc2Cl)cc2cnc(Nc3ccc(N4CCOCC4)cc3)nc21,11.6
14,CC(C)C1C(O)=C(c2ccc3ccccc3c2)C(=O)N1Cc1ccsc1 (stereo not given),2.54
15,Cc1ccc(Nc2nccc(NCC(O)c3cccc(C(F)(F)F)c3)n2)cc1 (stereo not given),0.81
16,O=C(Nc1ccc(OC2CCN(Cc3ccc(F)cc3)CC2)c(Cl)c1)c1ccoc1,3.99
17,CCN(CC)CCN(Cc1ccc(-c2ccc(C(F)(F)F)s2)cc1)C(=O)Cn1c(CCc2cccc(F)c2F)nc(=O)c2ccccc21,2.57
18,O=C(Nc1cccc(-c2cccc(-c3nc4ccccc4[nH]3)c2)c1)Nc1ccc2c(c1)OCO2,1.05
19,COc1ccc(NC(=O)NC2CCN(CCCOc3cc(C)nc4ccccc34)CC2)cc1OC,-3.5
20,Cc1cccc2nc(-c3cccc(-c4cccc(NC(=O)c5c[nH]cn5)c4)c3)[nH]c12,-1.05
